Results on 21 compounds are retold here after PubChem BioAssay (NCATS).

Inconclusive results are not listed. Calls of active or inactive are those of the source. Calls come from the whole dose curve.
Potency is the fitted concentration of half-maximal effect.

The nature of the assay: Cell Viability - MRC5 (AID 434).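 Note: potency reflects cytotoxicity seen as loss of intracellular ATP.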 The settings on record: MRC5 lung fibroblast viability, qHTS. An excerpt: NIH Chemical Genomics Center [NCGC]
NIH Molecular Libraries Screening Centers Network [MLSCN]
National Institutes of Environmental Health Sciences [NIEHS]
National Toxicology Program [NTP]
We have developed a 1536-well cell-based assay for quantitative high throughput screening (qHTS) against a number of cell lines to determine in vitro cytotoxicity of small molecules. This particular assay uses the MRC5 cell line which is derived from normal human lung fibroblasts.
NCGC Assay Protocol Summary:
The CellTiter-Glo luminescent cell viability assay (Promega) is a homogeneous method to measure the number of viable cells in culture. The end point readout of this assay is based on quantitation of intracellular ATP, an indicator of metabolic activity, using the luciferase reaction. Luciferase catalyzes the oxidation of beetle Luciferin to oxyluciferin and light in the presence of ATP. The luminescent signal is proportional to amount of ATP present.
Using the CellTiter-Glo luminescent cell viability assay, the amount of cellular ATP was measured in the MRC5 cell line with complete culture medium following compound treatment for 40 hours. The assay was performed in opaque white Kalypsys 1536-well plates. In the screen, tamoxifen and doxorubicin were used as positive controls. Library compounds were measured for their ability to cause acute toxicity in the cell line, as reflected by a decrease in intracellular ATP levels, in a concentration-dependent manner. Data were normalized to the controls for basal activity (DMSO only) and 100% inhibition (100 uM tamoxifen). AC50 values were determined from concentration-response data modeled with the standard Hill equation.
qHTS protocol for CellTiter Glo MRC5 cellular assay
[Step] [Parameter] [Value] [Description]
1. Reagent; 5 uL; 1500 MRC5 cells/well
2. Time; 5 hr; 37 °C incubation
4. Controls; 23 nL; Tamoxifen 0.34 uM to 100 uM & Doxorubicin 0.02 nM to 100 uM
5. Time; 40 hr; 37 °C incubation
6. Reagent; 5 uL; CellTiter Glo reagent
7. Time; 20 min; Room Temperature
8. Detection; Luminescence; Viewlux plate reader
Keywords: cell viability, cytotoxicity, MRC5 cell line, luminescence, NTPHTS, NTPHTS_NCGC, NIEHS, EPA, DSSTox, MLSMR, MLSCN, NIH Roadmap, qHTS, NCGC
On the technique in general: Quantitative high-throughput screening tests each substance at several concentrations.
Consider `Nc1cccc2c(N)cccc12`, for which the Potency is > 92 µM (inactive). For `Nc1ccc(O)cc1` the value was 53.3 µM (active); for `Cc1cc(C(C)(C)C)c(O)c(C(C)(C)C)c1`, > 92 µM (inactive); for `O=C(c1ccccc1)c1ccccc1`, > 92 µM (inactive). As for `CC(C)(c1ccc(O)cc1)c1ccc(O)cc1`, the figure is > 92 µM (inactive); as for `Brc1ccccc1-c1ccccc1`, > 92 µM (inactive); as for `COc1cc(C=O)ccc1O`, > 92 µM (inactive). As for `CCCCCCCCCCCCCCCC[n+]1ccccc1`, the Potency was 29.8 µM (active). As for `Cc1ccc(O)cc1`, the figure is > 92 µM (inactive). As to `CC(C)C(C)(C)C(C)(C)C(C)(C)S`, the Potency was > 92 µM (inactive). Regarding `OCc1c[nH]c2ccccc12`, the Potency was > 92 µM (inactive). In the case of `CC(=O)OC/C=C(C)/C=C/C=C(C)/C=C/C1=C(C)CCCC1(C)C`, the Potency is > 92 µM (inactive). For the compound `Oc1ccccc1`, the Potency was > 92 µM (inactive).

`C1=CC2C3C=CC(C3)C2C1` (stereo unspecified): the Potency was > 92 µM (inactive).

On to `CCCCC(CC)COC(=O)c1ccccc1C(=O)O` (stereo unspecified), for which the Potency was > 92 µM (inactive). `c1ccc2occc2c1`: the Potency is > 92 µM (inactive).

Take `O=C(Oc1ccccc1)c1ccccc1O`: the Potency was > 92 µM (inactive). For the compound `Nc1c2ccccc2nc2ccccc12`, the Potency is 38.2 µM (active). For `O=C(NO)c1ccccc1` the value was > 92 µM (inactive). As for `CC(C)(C)c1ccc(O)c(O)c1`, the figure is > 92 µM (inactive).

Turning to `CCCC(=O)c1cc(O)c(O)cc1O`, the Potency is > 92 µM (inactive).
